log2 fold change data for eleven targets are collected here from the supplement of paper PMC12819154, “High-throughput peptide-centric local stability assay extends protein–ligand identification to membrane proteins, tissues and bacteria” (Nature Structural & Molecular Biology, 2025).
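Note: lysate desalted by size exclusion to strip endogenous ATP, peptide intensities built from DIA-NN precursor signals, and peptides missing any value discarded before comparison.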

Compound in the assay: Nc1ncnc2c1ncn2[C@@H]1O[C@H](COP(=O)(O)OP(=O)(O)OP(=O)(O)O)[C@@H](O)[C@H]1O [adenosine 5'-triphosphate]
Put plainly: log2 fold change of tryptic peptide abundance, ligand vs vehicle (limited proteolysis) (log2 ratio); higher = more trypsin-susceptible (destabilized). The note with it: ligand concentration: 5 mM; sample: E. coli desalted lysate; replicate design: treated before aliquoting. As for the experimental part: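 HT-PELSA: desalted E. coli K-12 BW25113 lysate (with 12 mM MgCl2) incubated with 5 mM ATP (pH 7) or water for 30 min at 25 C, then a 4 min trypsin pulse at 22 C. Peptides were quantified by DIA-MS (4 replicates). Value is the peptide log2 fold change (treated/control); negative = stabilized. Scale: negative = ligand-stabilized region.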
For the target “UniProt P0A9B6 (peptide sequence: SLQSLPWR, peptide start residue: 82)”, the log2 fold change was -0.912. With “UniProt P22106 (peptide sequence: QALEDSVK, peptide start residue: 214)”, the log2 fold change is -0.816. In the case of “UniProt P77499 (peptide sequence: SVNVGFSGGEK, peptide start residue: 141)” it was -0.896; in that of “UniProt P42632 (peptide sequence: IKALPTYR, peptide start residue: 593)”, 0.596; in that of “UniProt P28634 (peptide sequence: WRVTDAGFEVFALEPR, peptide start residue: 220)”, 0.789. In the case of “UniProt P37626 (peptide sequence: TVETSDER, peptide start residue: 297)” it was 0.336.

As to “UniProt P42603 (peptide sequence: TPSAVDER, peptide start residue: 175)”, the log2 fold change was -0.551. The figure for “UniProt P23839 (peptide sequence: YLETYFRLPEQFR, peptide start residue: 31)” is 0.91. Consider “UniProt P0ADA3 (peptide sequence: IATMGSTGTSSTR, peptide start residue: 346)”, for which the log2 fold change came to 0.385. The figure for “UniProt P29018 (peptide sequence: HLSWVGQNPQLPAATLR, peptide start residue: 424)” is -0.418. As to “UniProt P15977 (peptide sequence: RKLSATLESMFADDGVNK, peptide start residue: 661)”, the log2 fold change was -0.78.
